# This is a sample that favours compounds with a hit; in the whole collection about 1.3% have one here.
# E coli Lon inh: E. coli protease La inhibition; inhibition, % at 7.94 µM; AID 602123; P0A9M0; 0.42% of 360,000 active; purified E. coli Lon protease, fluorescence polarization; in the data active = inhibition above about 13%, passing the limit was not always enough;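 also: 0% = enzyme with probe and DMSO and 100% = no enzyme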
# BCLXL inh: Bcl-xL (human) inhibition; Q07817; inhibition, % at 10.9 µM; GST-Bcl-xL / FITC-Bim BH3 peptide fluorescence polarization; AID 2129; 0.7% of 320,000 active;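 active = inhibition above the mean of all tested compounds plus 3 SD, cutoff set per campaign, cut at about 30% in these data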;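 also: 0% = DMSO wells and 100% = unlabeled Bim-BH3 peptide competitor; inhibitors lower millipolarization by displacing the labeled peptide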
# EBV gp42 inh: inhibitors of Epstein-Barr virus glycoprotein 42; Fluorescence polarization binding assay, mP read-out; inhibition, % (tested at 21.74 µM); 0.42% of 220,000 active; in the data active = inhibition above about 50%
# GLD-1 RNA inh: GLD-1-TGE RNA interaction inhibition (C. elegans); inhibition, % at 5.96 µM; purified GLD-1 + fluorescein TGE RNA, fluorescence polarization; AID 2280; 0.44% of 320,000 active;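 active = percent inhibition above a per-plate cutoff, the plate mean of test compounds plus 3 SD, cut at about 30% in these data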;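 also: 0% = DMSO wells with GLD-1 and probe and 100% = wells lacking GLD-1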
# MEX-5 binding: C. elegans MEX-5 TCR-2 RNA binding activity | 0.38% of 300,000 active | activity score (negative = inhibition of binding), % at 10 µM | Q9XUB2 | MEX-5/FITC-TCR2 RNA binding, fluorescence polarization; active compounds read low;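 active = inhibition past about -25% in most replicates, and total fluorescence under double the plate's negative control median, limit read from the data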;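 also: 0% = DMSO and -100% = 5 µM competing unlabeled TCR2 RNA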
# Target sequence (Q9XUB2 whole entry, looked up): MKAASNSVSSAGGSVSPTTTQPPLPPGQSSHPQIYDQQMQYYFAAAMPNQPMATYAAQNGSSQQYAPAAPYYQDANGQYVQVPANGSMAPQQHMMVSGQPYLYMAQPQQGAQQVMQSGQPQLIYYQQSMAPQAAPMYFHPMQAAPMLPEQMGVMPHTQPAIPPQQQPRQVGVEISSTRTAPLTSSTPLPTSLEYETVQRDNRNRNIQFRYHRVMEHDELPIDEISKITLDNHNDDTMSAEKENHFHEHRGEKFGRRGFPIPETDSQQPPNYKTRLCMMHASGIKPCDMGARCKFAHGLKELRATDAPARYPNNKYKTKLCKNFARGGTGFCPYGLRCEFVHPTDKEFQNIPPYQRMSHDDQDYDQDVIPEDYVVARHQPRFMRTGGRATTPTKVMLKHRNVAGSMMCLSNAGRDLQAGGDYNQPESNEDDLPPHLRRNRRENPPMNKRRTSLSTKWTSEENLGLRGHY
# An asterisk follows results filed as active; x = no result shown.
SMILES,E coli Lon inh,BCLXL inh,EBV gp42 inh,GLD-1 RNA inh,MEX-5 binding
COc1ccccc1/C=N/N1C(=O)c2cccc3cccc(c23)C1=O,-3.2,43.4*,37.2,2.8,-2.5
O=C(NNC(=O)C1CCC1)c1ccc(Br)cc1,-1.0,-0.1,x,2.5,0.1
CCC(=O)Nc1ccc2nc3c(=O)[nH]c(=S)[nH]c3nc2c1,9.9,61.3*,x,16.0,-46.4*
COC1(OC)N=C(N)C2(C#N)C(c3ccccc3)NC(C)=CC12C#N (stereo unspecified),-1.8,10.5,-6.5,5.6,-5.9
CCOC(=O)C1=C(C)OC(N)=C(C#N)C1c1ccc(O)c(OC)c1 (stereo unspecified),-1.6,-0.1,-19.6,6.5,-39.6*
COc1ccc(C2=CC3=C(Br)C(=O)C(C)(OC(=O)c4ccco4)C(=O)C3=CO2)cc1 (stereo unspecified),-42.9,42.3*,11.4,20.2,-47.5*
O=C(N/N=C/c1ccc(O)c(O)c1)N/N=C/c1ccc(O)c(O)c1,-3.0,x,x,x,-39.4*
CCN(CC)S(=O)(=O)c1cccc(C(=O)N/N=C2\CC(=O)CC(C)(C)C2)c1,22.6,14.9,-5.2,52.8*,-1.5
Oc1ccc(C[C@H]2CNC(=S)N2CC2CCCN2C[C@H](Cc2ccc(O)cc2)N2C[C@H](Cc3ccccc3)N(CC3CCCCC3)C2=S)cc1 (stereo partly specified),12.4,x,x,x,x
CN(C)c1ccc(/C=N/NC(=O)c2ccc(NC(=O)c3ccccc3)cc2)cc1,-0.9,32.1*,-3.6,16.5,-0.9
CC(=O)c1ccc2c(c1)C1C=CCC1C(c1ccncc1)N2 (stereo unspecified),7.5,15.9,14.6,2.5,-1.2
CCC(Sc1nc2cc(OC)c(OC)cc2c(=O)n1CCc1ccc(OC)c(OC)c1)C(=O)NCCOC (stereo unspecified),-4.5,2.9,-12.6,3.0,2.1
CCCCn1c(O)c(N=Nc2ccccn2)c2ccccc21,-19.9,-4.8,-17.1,2.7,-30.8*
O=Cc1c(Cl)nc2ccccn2c1=O,14.6,56.1*,1.4,18.9,-1.0
COc1ccccc1N=NNc1ccccc1OC,-13.7,x,x,x,x
Cc1ccc(/C=C/C(=O)OCc2nc(N)nc(Nc3ccccc3C)n2)o1,-4.2,4.4,85.5*,7.8,2.5
COc1ccc(-c2cc(N)n(S(=O)(=O)c3ccc(C)cc3)n2)c(OC)c1,1.0,47.6*,10.8,-1.8,-1.4
CCOCCCn1c(=NC(=O)c2cccs2)c(C#N)cc2c(=O)n3cccc(C)c3nc21,13.4,138.2*,54.0*,105.7*,-36.9*
CC(C)(C)OC(=O)C[C@@H]1C/C=C\C[C@@H](CC(=O)N[C@H](CO)Cc2ccccc2)C(=O)NC[C@H](c2ccccc2)OC1=O,0.2,x,x,-3.1,x
Cc1ccc(N=Nc2c(O)n(CN3CCOCC3)c3ccccc23)cc1,-15.6,96.4*,94.0*,89.1*,-27.8*
Cc1cccn2c(=O)c3cc(S(=O)(=O)c4ccccc4)c(=N)n(Cc4cccnc4)c3nc12,13.4,0.8,x,-0.6,-30.6*
CCOc1ccc2nc(N3C(=O)/C(=C/c4ccc(Cl)cc4)NC3=S)sc2c1,-7.1,x,64.1*,x,-4.4
CC(=O)Nc1cccc(C(=O)N2CCN(S(=O)(=O)c3ccc(C4CCCCC4)cc3)CC2)c1,-6.7,x,x,x,x
CC(C)(C)CN1CCC(Oc2cccc(C(=O)N3CCNC(=O)C3(C)C)c2)CC1,8.9,3.4,x,7.7,1.7
O=C(Nc1cccc(S(=O)(=O)NC2=NCCCCC2)c1)c1cc(-c2ccccc2)nc2ccccc12,-11.1,6.6,-2.0,5.0,1.9
SMILES,E coli Lon inh,BCLXL inh,EBV gp42 inh,GLD-1 RNA inh,MEX-5 binding
O=C(NC1CC1)c1cccc2c1C(=O)c1ccc(N3CCC(Cc4ccccc4)CC3)cc1S2(=O)=O,-99.3,x,x,44.6*,x
C/C(=N\NC(=S)NC1CCCCC1)c1cccc(C(F)(F)F)c1,-2.6,3.9,8.9,4.0,3.4
O=C1c2ccccc2C(=O)N1Cc1ccc2c(c1)OCO2,-1.3,2.7,-6.5,11.1,-3.1
Cc1ccc(NC(=O)Cn2c(=O)c3cccn3c3ccccc32)c(Cl)c1,-17.4,-3.5,x,-2.1,-5.0
CS(=O)(=O)c1ccc(NC(=O)c2cccc(S(=O)(=O)N3CCN(Cc4ccccc4)CC3)c2)cc1,-10.2,-3.5,x,-0.3,-3.6
Oc1ccc2cccnc2c1,4.9,40.3*,37.7,25.4,-14.0
O=C(CN1CCCc2ccccc21)NC(=O)NCc1ccccc1,7.8,12.8,0.3,-4.5,0.0
C=CCOC(=O)c1cc(-c2ccc(/C=C3\C(=O)NC(=O)C(C#N)=C3C)o2)ccc1Cl,-44.0,x,57.5*,x,x
COc1cccc(C2Nc3c(F)cc(Br)cc3C3C=CCC32)c1OC (stereo unspecified),-16.2,3.0,-3.9,2.5,4.0
CCN(CC)S(=O)(=O)c1ccc(C(O)=C(C#N)c2nc3ccccc3n2C)cc1,-6.5,x,x,x,x
COc1ccc(-c2cc(C(=O)NCC3CCCO3)on2)cc1OC (stereo unspecified),1.5,34.0*,x,6.9,0.0
COc1cc(C(=O)NC(=S)Nc2ccc3[nH]c(=O)[nH]c3c2)cc(OC)c1OC,2.2,10.3,x,-1.4,0.5
c1ccc(-c2nnc(-c3ccccn3)nn2)nc1,0.3,0.4,x,-2.6,-41.6*
CCOC(=O)C1CCCN(C(=O)c2cc(C#N)cs2)CC1 (stereo unspecified),-10.3,x,x,x,x
CN(C)S(=O)(=O)c1cccc(NC(=O)c2ccc(-n3cncn3)c([N+](=O)[O-])c2)c1,12.0,-10.5,x,3.8,0.6
CN1CCN(C(c2cccnc2)c2ccc3cccnc3c2O)CC1 (stereo unspecified),-7.6,13.7,-10.2,1.6,-6.0
COc1cccc(C(=O)CN2C(=O)C(C)(C)Oc3ccc(C(=O)N4CCCCCC4)cc32)c1,4.8,4.3,-6.2,3.5,-1.2
Cc1cc(CC(=O)O)c2oc(-c3ccoc3)cc(=O)c2c1,x,38.2*,x,7.4,-11.0
CC(=O)NC1=C(Nc2ccc(N(C)C)cc2)C(=O)c2ccccc2C1=O,-3.6,8.8,x,6.9,-2.4
CCOC(=O)C(=O)c1c(C)cc2ccccn12,1.8,x,-15.8,x,x
Cc1onc(-c2ccccc2Cl)c1C(=O)O/N=C(\N)c1ccc([N+](=O)[O-])o1,2.7,3.5,-11.0,5.9,-0.6
COc1ccc(C2C=C(c3cccs3)Nc3nc(CCCO)nn32)cc1 (stereo unspecified),x,175.8*,151.0*,143.9*,x
CC(C)OC(=O)c1c2nc3ccccc3nc2n2c1[nH]c(=O)c1ccccc12,x,10.7,26.6,47.9*,-21.8
Cc1ccc(F)c(NC=C2C(=O)OC(C)(C)OC2=O)c1,10.0,0.4,-2.0,-2.6,-1.5
N#CC1=C(N)N2C(=C(C#N)C1c1ccccc1)Sc1ccccc12 (stereo unspecified),x,-0.8,90.2*,-3.3,-32.5*
CCc1nn(CC(=O)N2CCN(c3ccc(OC)cc3)CC2)c(=O)c2cc3occc3n12,-1.2,1.1,x,1.0,-2.7

# Screens as filed in PubChem.
